Test results taken from the supplement of paper PMC3414501.
Counter-ions that a name gives are not always drawn.

Experiments:
[1] = test system: S. cerevisiae SK1 pCDA2-eGFP (USY613), sporulating; assay: CDA2-GFP sporulation assay sensitivity score (z-score vs DMSO controls); higher = stronger inhibition of sporulation, active = hit call of the paper;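 note: active if sensitivity score above 5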
[2] = test system: S. cerevisiae NKY1551 his4x/his4B, sporulating; assay: HIS4 meiotic recombination assay sensitivity score (z-score vs DMSO controls); higher = stronger inhibition of sporulation/recombination, active = hit call of the paper;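 note: active if sensitivity score above 5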
[3] = test system: S. cerevisiae AD1-9 (efflux-pump deficient), vegetative growth in YPD; assay: growth sensitivity score (doubling time z-score vs DMSO controls); higher = slower growth, strongly negative scores also mark growth inhibition (complete suppression), active = hit call of the paper
Procedure, shortened: (§1)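 Yeast (Saccharomyces cerevisiae BY4741 and AD1-9) was grown in rich medium in microtiter plates from a starting OD600 of 0.065, with optical density read every 15 min over 24 hours. The growth sensitivity score was the difference between compound and solvent-only means, divided by the solvent-only standard deviation. Every experiment had eight solvent-only wells.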

[4] = test system: S. cerevisiae BY4741 (wild-type), vegetative growth in YPD; assay: as above
Procedure, shortened: as §1

Row | Compound | CDA2-GFP sporulation assay sensitivity score [1] | HIS4 meiotic recombination assay sensitivity score [2] | growth sensitivity score [3] | growth sensitivity score [4]
1 | CC1=C(C(=O)O)N2C(=O)[C@@H](NC(=O)[C@H](N)c3ccccc3)[C@H]2SC1 [Cephalexin monohydrate] (stock concentration (mM, diluted 1:100): 10) | -1.64 (inactive) | -1.5 (inactive) | -0.53 (inactive) | 0.27 (inactive)
2 | CCCCCCCCCCC[C@@H](C[C@@H]1OC(=O)[C@H]1CCCCCC)OC(=O)[C@H](CC(C)C)NC=O [Orlistat] (stock concentration (mM, diluted 1:100): 10) | -2.33 (inactive) | -1.52 (inactive) | -0.73 (inactive) | 0.78 (inactive)
3 | COC(=O)C1=C(C)NC(C)=C(C(=O)OC)C1c1ccccc1[N+](=O)[O-] [Nifedipine] (stock concentration (mM, diluted 1:100): 10.7) | 3.14 (inactive) | 1.3 (inactive) | 60 (active) | 4.28 (active)
4 | COc1ccc(CC2c3cc(OC)c(OC)cc3CC[N+]2(C)CCC(=O)OCCCCCOC(=O)CC[N+]2(C)CCc3cc(OC)c(OC)cc3C2Cc2ccc(OC)c(OC)c2)cc1OC (stereo not given) [Atracurium besylate] (stock concentration (mM, diluted 1:100): 10) | 17.9 (active) | 0.87 (inactive) | -2.52 | -0.31 (inactive)
5 | CN(C)CCOC(C)(c1ccccc1)c1ccccn1 (stereo not given) [Doxylamine succinate] (stock concentration (mM, diluted 1:100): 10) | -0.3 (inactive) | 1.01 (inactive) | -0.68 (inactive) | 1.39 (inactive)
6 | COc1cc2nc(N(C)CCCNC(=O)C3CCCO3)nc(N)c2cc1OC (stereo not given) [Alfuzosin] (stock concentration (mM, diluted 1:100): 10) | 0.06 (inactive) | -0.29 (inactive) | -1.12 (inactive) | -0.26 (inactive)
7 | C=CC1=C(C(=O)O)N2C(=O)[C@@H](NC(=O)/C(=N\O)c3csc(N)n3)[C@H]2SC1 [Cefdinir] (stock concentration (mM, diluted 1:100): 10) | 3.95 (inactive) | 0 (inactive) | -1.07 (inactive) | -0.67 (inactive)
8 | CCCc1c(OCCCCc2nnn[nH]2)ccc(C(C)=O)c1O (stock concentration (mM, diluted 1:100): 10) | -1.99 (inactive) | -2.23 (inactive) | 5.49 (active) | 1.14 (inactive)
9 | CCCCC[C@H](O)/C=C/[C@H]1[C@H](O)CC(=O)[C@@H]1CCCCCCC(=O)O [Prostaglandin E1] (stock concentration (mM, diluted 1:100): 10) | 6.45 (inactive) | 1.5 (inactive) | 0.11 (inactive) | -0.67 (inactive)
10 | CCCCC1=NC2(CCCC2)C(=O)N1Cc1ccc(-c2ccccc2-c2nnn[nH]2)cc1 [Irbesartan] (stock concentration (mM, diluted 1:100): 10.1) | -0.17 (inactive) | -0.26 (inactive) | -0.82 (inactive) | -0.72 (inactive)
11 | Cn1nnc2c(C(N)=O)ncn2c1=O [Temozolomide] (stock concentration (mM, diluted 1:100): 10) | -0.1 (inactive) | -0.54 (inactive) | -0.09 (inactive) | 1.92 (inactive)
12 | CCN1CCC[C@H]1CNC(=O)c1cc(S(N)(=O)=O)ccc1OC [Levosulpiride] (stock concentration (mM, diluted 1:100): 10) | 0.11 (inactive) |  | -0.24 (inactive) | 0.25 (inactive)
13 | CCN(CC)CC(=O)Nc1c(C)cccc1C [Lidocaine] (stock concentration (mM, diluted 1:100): 9.6) | 0.09 (inactive) |  | -0.9 (inactive) | -0.16 (inactive)
14 | Cc1onc(-c2ccccc2)c1-c1ccc(S(N)(=O)=O)cc1 [Valdecoxib] (stock concentration (mM, diluted 1:100): 10) | -1.13 (inactive) |  | 11 (active) | 0.72 (inactive)
15 | O=C1Nc2ccc(Cl)cc2[C@@](C#CC2CC2)(C(F)(F)F)O1 [Efavirenz] (stock concentration (mM, diluted 1:100): 10.1) | -2.28 (inactive) | -0.43 (inactive) |  | 40.5 (active)
16 | COC1=C(OC)C(=O)C(CCCCCCCCCCO)=C(C)C1=O [Idebenone] (stock concentration (mM, diluted 1:100): 10.2) | 0.12 (inactive) | -0.57 (inactive) |  | 15.6 (active)
17 | CCOC(=O)c1ncn2c1CN(C)C(=O)c1cc(F)ccc1-2 [Flumazenil] (stock concentration (mM, diluted 1:100): 10) | 1.01 (inactive) |  | -0.24 (inactive) | 1.4 (inactive)
18 | CN(C)CC/C=C1/c2ccccc2COc2ccc(CC(=O)O)cc21 [Olopatadine hydrochloride] (stock concentration (mM, diluted 1:100): 12.7) | 1.08 (inactive) | -0.7 (inactive) |  | -0.74 (inactive)
19 | COc1cc(C)nc(-n2nc(C)cc2OC)n1 [Mepirizole] (stock concentration (mM, diluted 1:100): 10) | -1.87 (inactive) |  | -0.94 (inactive) | -1.02 (inactive)
20 | CCCCc1oc2ccccc2c1C(=O)c1cc(I)c(OCCN(CC)CC)c(I)c1 [Amiodarone hydrochloride] (stock concentration (mM, diluted 1:100): 9.5) | 7.12 (inactive) | -0.63 (inactive) |  | 126 (active)
21 | OCCOCCN1CCN(C2=Nc3ccccc3Sc3ccccc32)CC1 [Quetiapine hemifumarate] (stock concentration (mM, diluted 1:100): 7.7) | 9.6 (active) |  | 0.31 (inactive) | 1.12 (inactive)
22 | COc1ccc2c3c1O[C@H]1C[C@@H](O)C=C[C@@]31CCN(C)C2 [Galanthamine] (stock concentration (mM, diluted 1:100): 8.8) | -0.36 (inactive) |  | -1.27 (inactive) | 0.11 (inactive)
23 | NC(=O)N1c2ccccc2CC(=O)c2ccccc21 [Trileptal] (stock concentration (mM, diluted 1:100): 10) |  | -2.89 (inactive) | 1.04 (inactive) | 1.24 (inactive)
